Measured values reported in PubChem BioAssay (EPA / NIEHS).
Calls of active or inactive are those of the source. How the source made its calls: active means hit-call score of the fitted dose curve at least 0.9, where 1 is the maximum; inactive means score below 0.9.

What follows are compounds tested on solute carrier (SLC22A1), SLC22A1 (gene 6580) (assay: LTEA_HepaRG_SLC22A1: Life Technologies and Expression Analysis (LTEA) Assay for solute carrier (SLC22A1) using HepaRG (AID 2283524;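 on AC50: differentiated human HepaRG liver cells in serum-free induction medium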)). Conditions: mRNA level, 48 h; actives raise or lower the signal.
In short: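 Human HepaRG cells were plated 48 h, switched to serum-free induction medium, then exposed in duplicate for 48 h to 8-point half-log series from 100 uM in 0.5% DMSO. SLC22A1 mRNA measured by qRT-PCR, normalized to ACTB/GAPDH/POLR2A, fitted bidirectionally versus DMSO.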

Structure (SMILES) | outcome | AC50
CCOP(=O)(SC(C)CC)N1CCSC1=O (centres undefined) | inactive | 
CCCSP(=O)(OCC)Oc1ccc(Br)cc1Cl (centres undefined) | inactive | 
CSc1nnc(C(C)(C)C)c(=O)n1N | inactive | 
Cc1ccn2nc(S(=O)(=O)Nc3c(F)cccc3F)nc2n1 | inactive | 
CC(C)=CC1C(C(=O)OCN2C(=O)C3=C(CCCC3)C2=O)C1(C)C (centres undefined) | inactive | 
FC(F)C(F)(F)OCC(Cn1cncn1)c1ccc(Cl)cc1Cl (centres undefined) |  | 19.7 µM (active)
CC(C1CC1)C(O)(Cn1cncn1)c1ccc(Cl)cc1 (centres undefined) |  | 66.9 µM (active)
Cc1cc(C2CC2)nc(Nc2ccccc2)n1 |  | 67.7 µM (active)
C[N+]1(C)CCCCC1 | inactive | 
CC[C@H](C)[C@H]1O[C@]2(C=C[C@@H]1C)C[C@@H]1C[C@@H](C/C=C(\C)[C@@H](O[C@H]3C[C@H](OC)[C@@H](O[C@H]4C[C@H](OC)[C@@H](NC)[C@H](C)O4)[C@H](C)O3)[C@@H](C)/C=C/C=C3\CO[C@@H]4[C@H](O)C(C)=C[C@@H](C(=O)O1)[C@]34O)O2 |  | 23.8 µM (active)
COP(=O)(OC)C(O)C(Cl)(Cl)Cl (centres undefined) | inactive | 
S=C1NCCN1 | inactive | 
CCNc1nc(Cl)nc(NC(C)(C)C#N)n1 | inactive | 
CON=C(C(=O)OC)c1ccccc1CON=C(C)c1cccc(C(F)(F)F)c1 |  | 50 µM (active)
CCCCOC(=O)c1ccccc1C(=O)O | inactive | 
Nc1nc(N)nc(NC2CC2)n1 | inactive | 
C[Si](Cn1cncn1)(c1ccc(F)cc1)c1ccc(F)cc1 |  | 63.1 µM (active)
CNC(=O)ON=C(SC)C(=O)N(C)C | inactive | 
COc1cc(OC)nc(Sc2cccc(Cl)c2C(=O)O)n1 | inactive | 
